# Inconclusive results are not listed. Entries that show only a call come without a potency. Calls of active or inactive are those of the source. Unless noted, calls follow the shape of the dose curve; as a rule, active = well fitted curve in the direction sought with a large enough effect; inconclusive = small, poorly fitted or top-dose-only effect, or another doubt; inactive = no such curve, though single readings can be large; an effect the other way counts as inactive or inconclusive.
# How the values were obtained:
# [1] = target: Cytochrome P450 3A4 (Homo sapiens) (UniProt P08684); assay: qHTS Assay for Inhibitors and Substrates of Cytochrome P450 3A4 (AID 884); also: nearly all actives have a fitted effect of over 50% in size
# Procedure, shortened: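 Luminescent readout of luciferin produced by CYP3A4 (20 nM) dealkylation of Luciferin-PPXE, 25 uM (its KM). NADPH-driven reaction ran 60 min at RT after 10 min compound preincubation; data scaled to 57 uM ketoconazole as 100% inhibition.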
# [2] = target: Cytochrome P450 3A4 (Homo sapiens) (UniProt P08684); assay: qHTS Assay for Activators of Cytochrome P450 3A4 (AID 885); also: potency is read from the fitted curve at half-maximal effect; nearly all actives have a fitted effect of over 65% in size
# Procedure, shortened: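 CYP3A4 activity: Luciferin-PPXE O-dealkylation, 25uM substrate, 200mM KPO4, RT throughout. Read-out is luciferase luminescence; higher values reflect activation.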
# Furin (Homo sapiens) = Furin (Homo sapiens) (UniProt P09958); assay: Furin counterscreen qHTS for Zika virus inhibitors (AID 1347149); also: nearly all actives have a fitted effect of over 70% in size; also: potency is read from the fitted curve at half-maximal effect;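 as to activity change, negative = inhibition: purified recombinant full-length human furin enzyme at 5 nM; fluorescence gain from furin cutting a BOC-RVRR-AMC peptide substrate over 15 min; top concentration of the series differs between compounds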
# Procedure, shortened: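 Counterscreen measures cleavage of 2 microM BOC-RVRR-AMC, below its ~15 microM Km, by 5 nM full-length human furin at pH 7.0 after a 15-min compound preincubation. Inhibition derives from the 15-min fluorescence increase at 37C.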
# [3] = system: Zika virus NS2B-NS3 protease (unlinked complex); assay: Confirmatory screen GU AMC qHTS for Zika virus inhibitors (AID 1347153); also: nearly all actives have a fitted effect of over 70% in size;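 as to potency: enzyme at 25 nM with substrate at 10 µM below its Km of 18.3 µM; potency is read from the fitted curve at half-maximal effect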
# Procedure, shortened: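 Noncovalent NS2B hydrophilic domain/NS3 protease complex (25 nM) in 10 mM Tris-HCl pH 8.0, 0.01% Tween 20 was preincubated 15 min at room temperature with compounds. Then 10 µM AMC substrate (Km 18.3 µM) was added; fluorescence was read over 15 min and fitted to a 4-parameter Hill equation.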
# [4] = Confirmatory screen NINDS Rhodamine qHTS for Zika virus inhibitors (AID 1347161); also: potency is read from the fitted curve at half-maximal effect; nearly all actives have a fitted effect of over 60% in size
# Procedure, shortened: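 qHTS dose-response: 25 nM linked protease, pH 8.0 Tris/Tween buffer, cpd titration, 15 min RT preinc, 1.5 microM Rhod110 peptide, 15 min reaction (~15% conversion), Ex480/Em540; 4-parameter Hill fit.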
# [5] = system: Zika virus NS2B-NS3 protease (linked); assay: 384 well plate NINDS AMC confirmatory qHTS for Zika virus inhibitors (AID 1347163); also: potency is read from the fitted curve at half-maximal effect; nearly all actives have a fitted effect of over 50% in size
# Procedure, shortened: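 Enzyme (5, 30 or 60 nM final) first met test compounds for ~15 min. The AMC-tagged peptide Ac-VKTGKR-AMC followed at 30 microM. Fluorescence was then recorded at 25 min and scaled against no-enzyme and no-inhibitor wells.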
# [6] = system: Zika virus NS2B-NS3 protease (linked construct); assay: 384 well plate NINDS Rhodamine confirmatory qHTS for Zika virus inhibitors (AID 1347164);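 also: fluorescence from protease cleavage of Ac-LKRR-rhodamine 110 substrate; potency is read from the fitted curve at half-maximal effect; nearly all actives have a fitted effect of over 65% in size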
# Procedure, shortened: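 Linked NS2B-NS3 protease (final 5, 30 or 60 nM) preincubated ~15 minutes with compounds, then 10 microM Ac-LKRR-Rhodamine 110 added. Fluorescence (485/538 nm) read after 25 minutes at room temperature, normalized to no-enzyme and no-inhibitor controls.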
# [7] = Vero cells viability qHTS for Zika virus inhibitors (AID 1347167)
# Procedure, shortened: (§1)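 Luminescent ATP readout (CellTiter Glo) after 30 min at 37 degrees C gives viability; cells in DMEM + 4% FBS were treated 24 to 48 hours with compound, following overnight attachment.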
# [8] = HepG2 cells viability qHTS for Zika virus inhibitors (AID 1347168)
# Procedure, shortened: as §1
# [9] = Primary qHTS for small molecule stabilizers of the endoplasmic reticulum resident proteome: Secreted ER Calcium Modulated Protein (SERCaMP) assay (AID 1508630)
# Procedure, shortened: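 The SH-SY5Y reporter protocol was run at 3 concentrations up to 38.3 uM (primary) or 11 concentrations (follow-up): 16 h compound, 100 nM thapsigargin for 4 h, then extracellular luciferase luminescence.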
# [10] = ZIKV-mCherry secondary qHTS for Zika virus inhibitors (AID 1347158); also: top concentration of the series differs between compounds
# Procedure, shortened: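 This orthogonal imaging screen measured ZIKV-mCherry infection of Vero cells exposed to compound, MOI 1, 48-72 h. Percent infection came from segmented nuclei scored mCherry-positive above 3 SD of negative controls.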
# [11] = Tertiary RLuc qRT-PCR qHTS assay for Zika virus inhibitors (AID 1347169); also: nearly all actives have a fitted effect of over 55% in size; also: potency is read from the fitted curve at half-maximal effect; as to activity change, negative = inhibition: top concentration of the series differs between compounds
# Procedure, shortened: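 Vero cells (1,000/well) infected with recombinant ZIKV-RLuc (Cambodian) at MOI 1-2 after compound addition, 48-72 hrs at 37 degrees C. Live-cell Renilla luciferase substrate added; luminescence read after 1-1.5 hrs.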
# [12] = system: Zika virus NS2B-NS3 protease; assay: Primary screen GU AMC qHTS for Zika virus inhibitors (AID 1347154); also: potency is read from the fitted curve at half-maximal effect; nearly all actives have a fitted effect of over 70% in size
# Procedure, shortened: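 Fluorogenic AMC-substrate cleavage by noncovalent NS2B-NS3 protease complex (25 nM, pH 8.0 Tris buffer with Tween 20) followed for 15 minutes at room temperature (~20% conversion). Percent inhibition from ex340/em450 signal change, fitted by 4-parameter Hill equation.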
# [13] = target: Glucocorticoid receptor (Homo sapiens) (UniProt P04150); assay: GR-GFP Redistribution (AID 450;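 active = compounds whose dose series gives a full or clear partial fitted curve of increased nuclear translocation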; also: potency is read from the fitted curve at half-maximal effect); conditions: U2OS GR-GFP nuclear translocation, laser cytometry, 2 h
# [14] = target: Glucocorticoid receptor (Homo sapiens) (UniProt P04150); assay: GR-EFC Redistribution (AID 451; calls by dose curve; also: potency is read from the fitted curve at half-maximal effect); conditions: CHO-K1 GR-EFC translocation, beta-gal luminescence, 2 h
# Procedure, shortened: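 Translocation of GR-ED fusion to nuclear EA restores b-gal, read by luminescence after 1 h room-temperature detection. Engineered CHO-K1 biosensor cells, 1,000/well, exposed 2 h at 37 C to titrations up to 46 uM final.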
# [15] = target: Mitogen-activated protein kinase 10 (Mus musculus) (UniProt Q61831); assay: JNK3 AlphaScreen Assay (AID 530; active = well fitted curve in either direction with a large enough effect, not every such curve was filed as active;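 also: kinase came from lysate of stimulated human HepG2 cells; signal reports phosphorylation of biotinylated GST-cJun 1-79 at Ser73 with 10 µM ATP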)
# Procedure, shortened: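 Kinase buffer: 20 mM Tris-HCl pH 7.6, 10 mM MgCl2, 1 mM DTT, 0.1 mM Na3VO4, 0.01% Tween-20; ATP 10 uM. Substrate biotin-GST-cJun(1-79), enzyme from activated HepG2 lysates. Detection by Ser73 phospho-antibody AlphaScreen.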
# [16] = target: 3',5'-cyclic-AMP phosphodiesterase 4B (Homo sapiens) (UniProt Q07343); assay: qHTS Assay for Inhibitors of PDE-IV (AID 607; active = well fitted activation curve with a large enough effect in the main read-out, with a control signal flat, not every such curve was filed as active)
# Procedure, shortened: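 ACTOne HEK293 cells carry a modified cAMP-gated CNG channel and express endogenous PDE4; plated 1000 cells/well, compounds up to 22.9 uM final. Membrane-potential dye fluorescence (ex 535/em 590) was read; parental cells received 10 uM forskolin + 100 uM RO 20-1724.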
# [17] = target: Ubiquitin carboxyl-terminal hydrolase 1 (Homo sapiens) (UniProt O94782); assay: Inhibitors of USP1/UAF1: Pilot qHTS (AID 504865); also: potency is read from the fitted curve at half-maximal effect; nearly all actives have a fitted effect of over 35% in size
# Procedure, shortened: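 USP1/UAF1 complex at 1 nM preincubated 15 min at room temperature with compound, then Ub-Rho substrate added at 150 nM final. Fluorescence (480/540 nm) read kinetically in 50 mM HEPES pH 7.8, 0.5 mM EDTA, 1 mM TCEP, 0.1 mg/ml BSA, 0.01% Tween-20.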
# [18] = target: DNA dC->dU-editing enzyme APOBEC-3G (Homo sapiens) (UniProt Q9HC16); assay: qHTS for inhibitors of Vif-A3G interactions: Validation (AID 588379)
# Procedure, shortened: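 Yellow fluorescence (Ex 488, Em 500-530) of Vif-coexpressing HeLa A3G-eYFP cells, scanned by Acumen cytometer, reports blocked A3G degradation. Cells plated at 700/well overnight at 37 deg C before compound addition, then a further overnight compound incubation at 37 deg C.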
# [19] = target: Rap guanine nucleotide exchange factor 3 (Homo sapiens) (UniProt O95398); assay: Confirmatory qHTS for antagonist of cAMP-regulated guanine nucleotide exchange factor 3 (EPAC1) (AID 1645880); also: potency is read from the fitted curve at half-maximal effect; nearly all actives have a fitted effect of over 55% in size
# Procedure, shortened: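 Released BODIPY-GDP fluoresces less than Rap1-bound BODIPY-GDP; the signal is followed at 480/540 nm at 5-min intervals over 30 min, after 5 min at room temperature. Reactions contain 100 nM EPAC1, 250 nM RAP1B-BODIPY-GDP and 50 uM GDP; results are normalized to ATA and DMSO.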
# [20] = target: Rap guanine nucleotide exchange factor 3 (Homo sapiens) (UniProt O95398); assay: Confirmatory qHTS for agonist of cAMP-regulated guanine nucleotide exchange factor 3 (EPAC1) (AID 1645881);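 also: EPAC1 catalysed release of BODIPY-GDP from Rap1B seen as fluorescence loss; nearly all actives have a fitted effect of over 75% in size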
# [21] = target: Rap guanine nucleotide exchange factor 4 (Homo sapiens) (UniProt Q8WZA2); assay: Confirmatory qHTS for agonist of cAMP-regulated guanine nucleotide exchange factor 4 (EPAC2) (AID 1645884);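 also: nucleotide exchange releases bodipy-GDP from Rap1 and this lowers its fluorescence; nearly all actives have a fitted effect of over 65% in size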
# [22] = target: Rap guanine nucleotide exchange factor 4 (Homo sapiens) (UniProt Q8WZA2); assay: Confirmatory qHTS for antagonist of cAMP-regulated guanine nucleotide exchange factor 4 (EPAC2) (AID 1645885); also: potency is read from the fitted curve at half-maximal effect; nearly all actives have a fitted effect of over 25% in size
# [23] = system: Zika virus NS2B-NS3 protease (unlinked); assay: Optimization of GU AMC qHTS for Zika virus inhibitors: Unlinked NS2B-NS3 protease assay (AID 1347151); also: nearly all actives have a fitted effect of over 80% in size
# Procedure, shortened: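 Noncovalent NS2B hydrophilic domain–NS3 protease complex (25 nM final) in 10 mM Tris-HCl pH 8.0, 0.01% Tween 20; AMC substrate, room temperature 15 min (~20% conversion); fluorescence change normalized, 4-parameter Hill fit.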
# [24] = target: Catechol O-methyltransferase (Homo sapiens) (UniProt P21964); assay: Confirmatory Screen for Target Class Profiling of Small Molecule Inhibitors of Methyltransferases (AID 1745852; calls by dose curve; also: potency is read from the fitted curve at half-maximal effect); conditions: MTase-Glo luminescence, SAH detection, recombinant enzyme; measured here: COMT max response; stronger effect = lower value
# [25] = target: Guanidinoacetate N-methyltransferase (Homo sapiens) (UniProt Q14353); assay: as above; conditions: activity change, negative = inhibition: at 57.3 µM (top of the series) unless noted
# [26] = target: Nicotinamide N-methyltransferase (Homo sapiens) (UniProt P40261); assay: as above; conditions: MTase-Glo luminescence, SAH detection, recombinant enzyme; measured here: NNMT max response; stronger effect = lower value
# [27] = target: Phenylethanolamine N-methyltransferase (Homo sapiens) (UniProt P11086); assay: as above; conditions: MTase-Glo luminescence, SAH detection, recombinant enzyme; measured here: PNMT max response; stronger effect = lower value
# [28] = system: Zika virus NS2B-NS3 protease (linked construct); assay: Confirmatory screen NINDS AMC qHTS for Zika virus inhibitors (AID 1347152);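 also: AMC fluorescence gain from cleaved Bz-Nle-KRR-AMC substrate over 15 min; top concentration of the series differs between compounds; nearly all actives have a fitted effect of over 70% in size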
# Procedure, shortened: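 Linked NS2B-NS3 protease, 1 nM, in 10 mM Tris-HCl pH 8.0, 0.01% Tween 20; compounds preincubated 15 min at room temperature. Nle-KRR-AMC 10 microM (Km 18.3 µM); 15-min fluorescence change (340/450 nm) fitted to 4-parameter Hill.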
# [29] = target: Glutathione peroxidase 1 (Homo sapiens) (UniProt P07203); assay: Primary qHTS Assay for Inhibitors of Recombinant Selenoprotein Glutathione Peroxidase 1 (GPX1) (AID 1845191); also: nearly all actives have a fitted effect of over 65% in size
# Procedure, shortened: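 NADPH consumption tracked by fluorescence at 340/450 nm between t=0 and t=15 min, room temperature. Final mix: 10 nM GPX1, 100 nM glutathione reductase, 1 mM GSH, 0.5 mM NADPH, 0.5 mM cumene hydroperoxide, 0.01% BSA; 30 min compound–enzyme preincubation.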
# Chain of Furin (Homo sapiens) (P09958 whole entry, looked up): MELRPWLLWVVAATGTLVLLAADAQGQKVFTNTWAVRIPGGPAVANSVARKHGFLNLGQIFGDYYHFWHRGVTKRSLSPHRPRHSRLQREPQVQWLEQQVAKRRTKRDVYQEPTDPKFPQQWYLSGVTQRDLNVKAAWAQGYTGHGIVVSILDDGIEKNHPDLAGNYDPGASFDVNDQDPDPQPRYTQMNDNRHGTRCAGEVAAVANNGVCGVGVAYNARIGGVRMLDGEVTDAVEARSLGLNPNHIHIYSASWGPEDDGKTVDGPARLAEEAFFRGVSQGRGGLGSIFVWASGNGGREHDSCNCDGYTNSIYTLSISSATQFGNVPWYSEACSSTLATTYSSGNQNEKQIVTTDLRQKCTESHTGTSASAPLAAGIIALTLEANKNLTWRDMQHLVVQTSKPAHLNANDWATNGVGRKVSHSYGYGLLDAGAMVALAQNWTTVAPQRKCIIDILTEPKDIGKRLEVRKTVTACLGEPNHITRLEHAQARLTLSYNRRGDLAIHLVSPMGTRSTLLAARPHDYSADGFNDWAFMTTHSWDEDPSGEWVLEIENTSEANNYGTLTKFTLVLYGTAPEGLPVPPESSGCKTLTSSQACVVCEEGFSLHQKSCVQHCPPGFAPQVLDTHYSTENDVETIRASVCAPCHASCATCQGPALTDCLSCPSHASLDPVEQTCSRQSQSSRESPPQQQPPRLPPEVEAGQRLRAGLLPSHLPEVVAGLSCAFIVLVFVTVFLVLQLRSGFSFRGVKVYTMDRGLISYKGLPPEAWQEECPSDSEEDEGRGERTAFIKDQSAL
# Chain of Rap guanine nucleotide exchange factor 4 (Homo sapiens) (Q8WZA2 whole entry, looked up): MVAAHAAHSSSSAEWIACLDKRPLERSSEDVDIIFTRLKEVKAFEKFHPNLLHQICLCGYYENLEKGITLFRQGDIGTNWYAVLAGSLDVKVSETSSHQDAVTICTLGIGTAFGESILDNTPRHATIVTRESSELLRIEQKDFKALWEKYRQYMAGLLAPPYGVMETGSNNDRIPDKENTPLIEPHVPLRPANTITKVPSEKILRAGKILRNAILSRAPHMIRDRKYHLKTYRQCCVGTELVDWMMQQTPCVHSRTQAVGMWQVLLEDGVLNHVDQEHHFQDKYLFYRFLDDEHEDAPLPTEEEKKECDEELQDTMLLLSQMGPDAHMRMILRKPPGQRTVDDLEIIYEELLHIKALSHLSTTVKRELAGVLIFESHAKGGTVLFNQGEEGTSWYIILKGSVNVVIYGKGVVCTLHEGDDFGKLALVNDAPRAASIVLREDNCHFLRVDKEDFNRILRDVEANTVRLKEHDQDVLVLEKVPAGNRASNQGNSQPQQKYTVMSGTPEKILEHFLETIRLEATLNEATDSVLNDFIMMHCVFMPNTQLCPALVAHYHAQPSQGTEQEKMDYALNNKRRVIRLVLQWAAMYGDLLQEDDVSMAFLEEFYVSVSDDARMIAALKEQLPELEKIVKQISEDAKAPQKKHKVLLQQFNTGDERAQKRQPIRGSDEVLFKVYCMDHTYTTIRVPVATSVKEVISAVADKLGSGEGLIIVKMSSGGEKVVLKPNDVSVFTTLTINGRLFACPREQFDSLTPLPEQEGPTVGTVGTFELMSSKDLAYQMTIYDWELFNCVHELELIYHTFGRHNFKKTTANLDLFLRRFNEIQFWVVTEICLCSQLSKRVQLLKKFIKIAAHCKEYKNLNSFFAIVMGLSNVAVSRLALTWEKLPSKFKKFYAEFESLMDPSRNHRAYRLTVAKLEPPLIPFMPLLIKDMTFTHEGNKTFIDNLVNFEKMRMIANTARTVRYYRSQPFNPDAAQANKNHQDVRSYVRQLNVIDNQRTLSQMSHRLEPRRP
# Chain of Rap guanine nucleotide exchange factor 3 (Homo sapiens) (O95398 whole entry, looked up): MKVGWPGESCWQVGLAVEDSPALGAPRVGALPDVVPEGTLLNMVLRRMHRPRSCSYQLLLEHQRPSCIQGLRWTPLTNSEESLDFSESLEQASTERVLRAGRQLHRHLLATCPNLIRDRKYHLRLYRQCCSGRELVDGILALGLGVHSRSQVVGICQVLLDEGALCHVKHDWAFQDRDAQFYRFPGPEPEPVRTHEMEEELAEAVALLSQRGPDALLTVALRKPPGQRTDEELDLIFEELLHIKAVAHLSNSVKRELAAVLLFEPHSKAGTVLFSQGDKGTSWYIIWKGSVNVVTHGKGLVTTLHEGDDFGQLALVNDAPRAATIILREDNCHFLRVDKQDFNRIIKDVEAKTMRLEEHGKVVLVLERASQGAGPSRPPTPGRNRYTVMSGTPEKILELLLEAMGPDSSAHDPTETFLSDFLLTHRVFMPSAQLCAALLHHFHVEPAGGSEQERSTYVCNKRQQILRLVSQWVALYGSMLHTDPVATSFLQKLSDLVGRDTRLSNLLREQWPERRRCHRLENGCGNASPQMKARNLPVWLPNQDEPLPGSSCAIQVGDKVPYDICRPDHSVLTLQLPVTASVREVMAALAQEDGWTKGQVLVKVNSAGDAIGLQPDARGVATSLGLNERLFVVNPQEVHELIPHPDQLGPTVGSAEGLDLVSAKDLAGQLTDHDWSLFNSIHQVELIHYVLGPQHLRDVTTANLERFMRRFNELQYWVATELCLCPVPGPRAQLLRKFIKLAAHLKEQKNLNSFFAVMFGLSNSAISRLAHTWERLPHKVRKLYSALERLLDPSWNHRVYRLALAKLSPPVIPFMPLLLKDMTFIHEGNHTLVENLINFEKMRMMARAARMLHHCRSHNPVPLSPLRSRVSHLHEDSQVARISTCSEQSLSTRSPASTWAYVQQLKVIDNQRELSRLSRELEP
# Chain of Cytochrome P450 3A4 (Homo sapiens) (P08684 whole entry, looked up): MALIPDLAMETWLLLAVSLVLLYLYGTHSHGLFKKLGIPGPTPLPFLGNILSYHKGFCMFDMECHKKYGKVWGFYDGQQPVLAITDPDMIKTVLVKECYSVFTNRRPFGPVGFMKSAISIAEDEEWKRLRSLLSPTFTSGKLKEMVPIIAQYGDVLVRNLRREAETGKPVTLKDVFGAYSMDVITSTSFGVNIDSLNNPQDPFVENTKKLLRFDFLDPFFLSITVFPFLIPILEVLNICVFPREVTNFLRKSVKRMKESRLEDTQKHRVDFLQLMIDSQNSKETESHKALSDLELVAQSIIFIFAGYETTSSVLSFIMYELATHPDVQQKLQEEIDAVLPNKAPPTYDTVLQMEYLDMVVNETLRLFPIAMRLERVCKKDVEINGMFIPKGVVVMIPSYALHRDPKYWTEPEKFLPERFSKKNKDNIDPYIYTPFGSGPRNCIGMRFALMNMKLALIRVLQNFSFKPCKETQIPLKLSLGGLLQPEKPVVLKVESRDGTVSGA
# Chain of Glucocorticoid receptor (Homo sapiens) (P04150 whole entry, looked up, the tested form may be a part): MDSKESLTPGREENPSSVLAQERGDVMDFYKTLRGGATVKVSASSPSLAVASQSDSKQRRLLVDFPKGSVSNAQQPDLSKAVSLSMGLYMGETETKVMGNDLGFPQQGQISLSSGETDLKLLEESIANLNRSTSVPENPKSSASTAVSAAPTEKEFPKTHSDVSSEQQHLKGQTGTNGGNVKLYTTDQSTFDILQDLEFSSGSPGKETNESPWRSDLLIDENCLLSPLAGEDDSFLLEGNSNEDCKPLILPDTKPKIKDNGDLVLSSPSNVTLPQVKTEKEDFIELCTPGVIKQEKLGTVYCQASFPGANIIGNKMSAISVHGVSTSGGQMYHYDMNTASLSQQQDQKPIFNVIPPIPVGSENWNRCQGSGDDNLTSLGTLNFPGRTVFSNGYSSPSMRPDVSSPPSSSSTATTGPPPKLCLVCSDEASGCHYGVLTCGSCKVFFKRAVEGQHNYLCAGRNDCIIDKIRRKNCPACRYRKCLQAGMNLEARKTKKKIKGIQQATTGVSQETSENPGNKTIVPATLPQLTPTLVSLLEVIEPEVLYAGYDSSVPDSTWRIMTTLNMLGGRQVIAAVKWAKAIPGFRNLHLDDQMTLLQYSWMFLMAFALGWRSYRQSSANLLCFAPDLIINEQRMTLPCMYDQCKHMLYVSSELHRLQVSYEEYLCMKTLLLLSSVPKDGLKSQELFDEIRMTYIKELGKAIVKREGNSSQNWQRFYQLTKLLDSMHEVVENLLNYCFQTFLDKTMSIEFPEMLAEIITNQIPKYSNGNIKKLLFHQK
# Chain of Catechol O-methyltransferase (Homo sapiens) (P21964 whole entry, looked up): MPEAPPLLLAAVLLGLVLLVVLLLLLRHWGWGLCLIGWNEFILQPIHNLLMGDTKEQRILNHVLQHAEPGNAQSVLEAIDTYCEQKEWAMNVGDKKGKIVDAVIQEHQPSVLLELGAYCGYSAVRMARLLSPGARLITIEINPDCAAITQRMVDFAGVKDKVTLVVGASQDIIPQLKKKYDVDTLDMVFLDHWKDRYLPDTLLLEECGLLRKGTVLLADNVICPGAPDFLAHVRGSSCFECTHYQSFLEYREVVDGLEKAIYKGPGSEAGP
# Chain of Nicotinamide N-methyltransferase (Homo sapiens) (P40261 whole entry, looked up): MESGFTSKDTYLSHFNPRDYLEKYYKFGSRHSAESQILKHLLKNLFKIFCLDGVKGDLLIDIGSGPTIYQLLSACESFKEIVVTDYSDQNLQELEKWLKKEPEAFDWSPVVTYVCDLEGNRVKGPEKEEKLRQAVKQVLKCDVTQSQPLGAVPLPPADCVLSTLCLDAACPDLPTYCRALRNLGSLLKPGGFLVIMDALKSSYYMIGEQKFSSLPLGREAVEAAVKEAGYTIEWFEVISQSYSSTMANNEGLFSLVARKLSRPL
# Chain of Phenylethanolamine N-methyltransferase (Homo sapiens) (P11086 whole entry, looked up): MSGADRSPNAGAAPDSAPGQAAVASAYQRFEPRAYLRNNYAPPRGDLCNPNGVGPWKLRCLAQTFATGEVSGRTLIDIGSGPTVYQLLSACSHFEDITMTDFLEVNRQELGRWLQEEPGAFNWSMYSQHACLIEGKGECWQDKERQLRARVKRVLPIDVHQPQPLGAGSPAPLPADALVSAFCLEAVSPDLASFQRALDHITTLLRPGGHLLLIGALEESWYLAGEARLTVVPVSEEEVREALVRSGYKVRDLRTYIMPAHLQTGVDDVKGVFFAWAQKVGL
compound,measurement,setting,value
O=C(O)c1c(Sc2ccccc2)c2cc(Cl)ccc2n1Cc1ccc(Cl)cc1,Potency,[1],inactive
same,Potency,[2],7.94 µM (active)
same,Potency,Furin (Homo sapiens),21.5 µM (active)
same,Potency,[3],19.2 µM (active)
same,Potency,[4],1.24 µM (active)
same,Potency,[5],126 µM (active)
same,Potency,[6],22.4 µM (active)
same,Potency,[7],inactive
same,Potency,[8],inactive
same,Potency,[9],inactive
O=C(O)Cn1ccc2cc(OCc3cccc(-c4cccc(C(F)(F)F)c4)c3)cnc21,Potency,Furin (Homo sapiens),63.9 µM (active)
same,Potency,[3],40.3 µM (active)
same,Potency,[10],inactive
same,Potency,[5],141 µM (active)
same,Potency,[6],28.2 µM (active)
same,Potency,[11],30.2 µM (active)
O=C(O)COc1ccc(-c2nccc3c2C(=O)N(Cc2cccc(C(F)(F)F)c2)CC(COc2cccnc2)O3)cc1 (stereo not given),Potency,Furin (Homo sapiens),inactive
same,Potency,[3],inactive
Cc1ccc2c(=O)c3ccccc3n(CCCN)c2c1C,Potency,Furin (Homo sapiens),24.1 µM (active)
same,Potency,[3],inactive
same,Potency,[12],21.2 µM (active)
same,Potency,[7],inactive
same,Potency,[9],inactive
CC1(COc2ccc(C[C@H]3SC(=O)NC3=O)cc2)CCCCC1,Potency,[13],> 46 µM (inactive)
same,Potency,[14],> 46 µM (inactive)
same,Potency,[15],inactive
same,Potency,[16],inactive
same,Potency,[17],79.4 µM (active)
same,Potency,[18],inactive
same,Potency,Furin (Homo sapiens),inactive
same,Potency,[3],21.5 µM (active)
same,Potency,[12],11.9 µM (active)
same,Potency,[7],inactive
same,Potency,[8],inactive
same,Potency,[9],inactive
same,Potency,[19],55.9 µM (active)
same,outcome,[20],inactive
same,outcome,[21],inactive
same,Potency,[22],49.4 µM (active)
Nc1ncnc2c1ncn2[C@@H]1O[C@H](C[C@@H](N)CC[C@H](N)C(=O)O)[C@@H](O)[C@H]1O,Potency,Furin (Homo sapiens),inactive
same,Potency,[23],inactive
same,Potency,[7],inactive
same,Potency,[8],inactive
same,Potency,[11],inactive
same,activity,[24],-81.8%
same,Potency,[25],21.7 µM (active)
same,activity,[26],-74.5%
same,activity,[27],-86.5%
CC(C)(C)c1ccc(NC(=O)O[C@@H]2CO[C@H]3[C@@H]2OC[C@@H]3Nc2nccc(-c3ccc(-c4ccccc4)cc3)n2)cc1,Potency,Furin (Homo sapiens),62.2 µM (active)
same,Potency,[3],inactive
C[C@@H](NC(=O)c1ccc(Cl)cc1)c1c(-c2ccc(F)cc2)noc1C(=O)O,Potency,Furin (Homo sapiens),inactive
same,Potency,[28],inactive
same,Potency,[10],inactive
same,Potency,[11],inactive
C[S+](CC[C@H](N)C(=O)O)C[C@H]1O[C@@H](n2cnc3c(N)ncnc32)[C@H](O)[C@H]1O (stereo not given in full),Potency,Furin (Homo sapiens),inactive
same,Potency,[23],inactive
same,Potency,[7],inactive
same,Potency,[8],inactive
same,Potency,[11],inactive
same,Potency,[29],inactive
CCOc1ccc(C2C(=O)N(C3CCCCCC3)CC(=O)N2CCc2ccc(Cl)cc2)cc1OC (stereo not given),Potency,Furin (Homo sapiens),inactive
same,Potency,[23],inactive
same,Potency,[7],inactive
same,Potency,[8],inactive
same,Potency,[11],18.6 µM (active)

# — PubChem BioAssay (NCATS)
